The campaign covered roughly 310,000 compounds. About 18,000 (5.8%) were called active. Roughly 22% stayed inconclusive and do not appear here. Shown is part of a subset that was picked to be rich in actives. Where a call stands in place of a potency, no number is given. A number with no mark means an inactive call. Calls follow the shape of the dose curve; as a rule, active = well fitted inhibition curve with a large enough effect; inconclusive = small, poorly fitted or top-dose-only effect, or another doubt; inactive = no such curve, though single readings can be large or run the other way.
Potency is read from the fitted curve at half-maximal effect.

The nature of this assay: Primary qHTS for delayed death inhibitors of the malarial parasite plastid, 48 hour incubation. The note with it: P. falciparum luciferase growth in erythrocytes; series mostly up to 28.7 µM. The procedure, abridged:
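Luminescence readout; reporter = integrated firefly luciferase in P. falciparum. RBC culture at 2% hematocrit, 0.1% parasitemia final, 37 C/5% CO2; decreased signal taken as growth inhibition.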
For `C=CCSc1nc2c(c(=O)[nH]c(=O)n2C)n1Cc1ccccc1`, the Potency entry is “inactive”.
On the same count and under the same terms, the result for `Cc1oc(-c2ccccc2F)nc1CS(=O)CC(=O)NCCN1CCCCC1C` (configuration not stated) reads “inactive”; that for `CCOC(=O)c1c(NC(=S)NC)sc2c1CCCC2`, 9.28 µM (active).
With `O=C(CN1C2=NCCN2c2ccccc21)c1cccs1`, the Potency result is “inactive”.
As to `Cc1ccccc1-n1c(SCC(=O)Nc2cccc3ccccc23)nc(O)cc1=O`, the Potency was 13.1 µM (active).
On the same count and under the same terms, the result for `CCOc1cccc(SCc2noc(C(=O)NC(C)C)c2C(=O)O)c1` reads “inactive”; that for `Cc1nn(-c2ccccc2)c(C)c1/C=N/NC(=O)CSc1nc2ccccc2c(=O)n1-c1ccccc1`, “inactive”.
On to `Cc1cc(C)cc(C(=O)NC(CC(N)=O)c2ccc(N3CCC(N4CCCCC4)CC3)c([N+](=O)[O-])c2)c1` (configuration not stated), for which the Potency entry was “inactive”.
On the same count and under the same terms, the value for `O=C(c1nnc(-c2ccc(Cl)cc2)o1)C1CCCC1` was “inactive”.
Consider `O=C(CSc1nnnn1-c1ccc(O)cc1)N1N=C(c2ccc3ccccc3c2)CC1c1ccccc1` (configuration not stated), for which the Potency is 2.33 µM (active).
The same measure, in the same setting: the value for `C=CCOc1cccc(CNn2cn[nH]c2=S)c1` was “inactive”; that for `NC(=O)C1CCN(C(=O)COc2ccc3c4c(c(=O)oc3c2)CCC4)CC1` was “inactive”; that for `CC(=O)Nc1ccc(S(=O)(=O)N2CCN(CCCOc3cc(C)ccc3C)CC2)cc1` was 7.38 µM (active).
The same measure, in the same setting: the value for `O=C(CNC(=O)c1cccs1)N/N=C/c1cccc(Br)c1` was “inactive”; that for `CCOc1ccccc1NS(=O)(=O)c1c[nH]c(C(=O)OC)c1` was “inactive”; that for `COc1cccc(CSc2nc3nc(C)cc(C)n3n2)c1` was “inactive”.
The same measure, in the same setting: the result for `COc1cc(C2C3=C(CCCC3=O)OC3=C2C(=O)CCC3)ccc1OCC(=O)Nc1ccccc1` reads “inactive”; that for `Fc1ccccc1C(c1nnnn1Cc1ccc2c(c1)OCO2)N1CCN(Cc2ccccc2)CC1` (configuration not stated), 6.57 µM (active).
Turning to `C=CCNC(=O)COc1coc(CN2CCN(Cc3ccccc3)CC2)cc1=O`, the Potency result is “inactive”.
On the same count and under the same terms, the result for `CN(C(=O)C1CCN(c2ncnc3c2nc2n3CCCCC2)CC1)C1CCCCC1` reads “inactive”.
Still for that read-out and setting: the value for `CC(C(=O)NC1CCCCC1)N1C(=O)c2cccc3cccc1c23` (configuration not stated) was “inactive”; that for `COC(=O)c1ccc(S(=O)(=O)N2CCc3ccccc3C2)cc1` was “inactive”.
Turning to `Cc1cc(-c2csc(N)n2)c(C)n1Cc1ccccc1`, the Potency is 11.7 µM (active).
On to `COc1cccc(-c2ccc(SCC(=O)N3CCN(c4ccccc4)CC3)nn2)c1`, for which the Potency result is “inactive”.
Still for that read-out and setting: the value for `CC1(c2nnc(Cc3ccccc3)o2)CC(c2ccccc2F)=NO1` (configuration not stated) was “inactive”; that for `COc1ccc(/C=C2\SC(=S)N(CCC(=O)Nc3cccc(C(=O)O)c3)C2=O)cc1OC` was “inactive”; that for `Nc1ccccc1Sc1ccc(C(F)(F)F)cc1[N+](=O)[O-]` was “inactive”.
Same read-out and setting: the result for `Cn1nnnc1SCC(=O)N1CCN(C(c2ccccc2)c2ccccc2)CC1` reads 9.28 µM (active).
Consider `O=C(Nc1cc2c3c(c1)CC(=O)N3CCC2)c1ccccc1F`, for which the Potency result is “inactive”.
As for `Cc1ccc(N2CC(C(=O)Nc3cc(Cl)ccc3-n3cncn3)CC2=O)cc1` (configuration not stated), the Potency result is “inactive”.
On the same count and under the same terms, the value for `COc1ccc(CCNS(=O)(=O)c2cccc([N+](=O)[O-])c2)cc1` was “inactive”; that for `Cn1c(=O)c2c(ncn2CCc2ccccc2)n(C)c1=O` was “inactive”.
The same measure, in the same setting: the result for `CN(C)CCOc1ccc(Cl)cc1C(C)(C)C` reads “inactive”; that for `CC(C)(C)NC(=O)C(c1ccc(Cl)cc1)N(CCO)C(=O)c1snc(C(N)=O)c1N` (configuration not stated), 6.57 µM (active).
Turning to `COC(=O)c1sc(N2CCN(Cc3ccccc3)CC2)nc1N`, the activity change, negative = inhibition was -6.08% [at 0.00184 µM].
Turning to `O=C(CN1C(=O)c2cccc3cccc(c23)C1=O)N1CCCCC1`, the Potency result is “inactive”.
Still for that read-out and setting: the value for `COc1ccc(N2CCC(N3CCN(C)C(CCO)C3)CC2)cc1` (configuration not stated) was “inactive”.
On the same count and under the same terms, the value for `COc1ccc(N2CCN(C(=O)CNC(=O)c3ccc(Br)o3)CC2)cc1` was “inactive”; that for `CCn1c(O)c(N=NC(=O)c2cccc(S(=O)(=O)N3CCCCC3)c2)c2ccccc21` was 11.7 µM (active).
On the same count and under the same terms, the result for `COc1ccc(S(=O)(=O)NCc2cccnc2)cc1NC(=O)c1ccc(C)cc1` reads “inactive”; that for `Cc1cc(C)cc(C(=O)N(CCc2ccccc2)C2=CC3CCC(C2)N3C)c1` (configuration not stated), 11.7 µM (active); that for `CCCNC(=S)N1CCC(NC(=O)c2ccc(OC)cc2)CC1`, “inactive”.
As for `COc1ccc(-c2[nH]ncc2CN(C)Cc2cccnc2)c(F)c1`, the Potency entry was “inactive”.
Regarding `COC(=O)c1ccc(N2CCOCC2)c(NC(=O)c2ccc(Br)o2)c1`, the Potency result was “inactive”.
Regarding `COc1ccc(Nc2ncnc3sc(C)cc23)cc1`, the Potency result was “inactive”.
Still for that read-out and setting: the value for `CCC(=O)Nc1nnc(S(=O)(=O)N2CCCc3ccccc32)s1` was “inactive”; that for `CC(=O)c1c(C)[nH]c(C(=O)OCC(=O)Nc2c(C)cccc2C)c1C` was “inactive”.
The same measure, in the same setting: the value for `CCN(CC)S(=O)(=O)c1ccc(-c2cn3ccc(C)cc3n2)cc1` was “inactive”; that for `Cc1nn(-c2ccccc2)c2c1c(C)c(CCC(=O)NCC1CCCO1)c(=O)n2C` (configuration not stated) was “inactive”.
As to `COc1ccc(C(=O)NCCn2nc(C)cc2C)cc1OC1CCN(C(C)=O)CC1`, the Potency result is “inactive”.
The same measure, in the same setting: the value for `CC1CN(S(=O)(=O)c2cccc(C(F)(F)F)c2)CN1C(=O)N1CCOCC1` (configuration not stated) was “inactive”.
For the compound `O=c1onc(-c2cccs2)n1Cc1ccccc1`, the Potency entry is “inactive”.
Still for that read-out and setting: the result for `CCNC(=O)c1ccc(OCC(=O)Nc2ccc(F)cc2)c(OC)c1` reads “inactive”; that for `COC(=O)C1=C(Nc2ccc(C)cc2)C=C(C)C(C(=O)OC)C1c1ccc(F)cc1` (configuration not stated), 3.7 µM (active); that for `Cc1ccc(S(=O)(=O)NCC(=O)N2CCOCCOCCOCCOCC2)cc1`, “inactive”.
On the same count and under the same terms, the result for `COC(=O)c1ccc(COC(=O)CNC(=O)c2cccc(OC)c2)o1` reads “inactive”; that for `CS(=O)(=O)N1CCCC(C(=O)Nc2ccccc2C(F)(F)F)C1` (configuration not stated), “inactive”.
On the same count and under the same terms, the result for `CC(=O)O[C@H]1c2ccccc2-c2ccccc2[C@@H]1OC(C)=O` reads “inactive”; that for `COC(=O)c1cc(CNC(=O)CC(C)c2ccccc2)ccc1OC` (configuration not stated), “inactive”; that for `CCCCCn1c(=O)[nH]c2cc(C(=O)NCCCN3CCCCC3C)ccc2c1=O` (configuration not stated), 9.28 µM (active).
`CC(C)C[C@H](CO)Nc1nc(N(C)c2cccc(Cl)c2)c2ncn(C(C)C)c2n1`: the Potency was 13.1 µM (active).
Still for that read-out and setting: the value for `O=S(=O)(c1cccc(-c2nnc3n2CCCCC3)c1)N1CCOCC1` was “inactive”.
Still for that read-out and setting: the value for `COc1ccc(C(=O)NC2CCN(C(=S)Nc3ccccc3)CC2)cc1` was “inactive”; that for `COc1ccc(-n2nnnc2SCc2nc(N)nc(N3CCOCC3)n2)cc1` was “inactive”.
Same read-out and setting: the result for `CCOC(=O)c1nnn2c3ccccc3c(=O)n(C)c12` reads “inactive”; that for `CN(CC(=O)Nc1ccc(OC(F)(F)F)cc1)C(=O)C1CCC1`, “inactive”.
Consider `O=C1[C@H]2[C@@H](c3ccc(Cl)cc3)N3C(=O)N(c4cccc(F)c4)C(=O)[C@@]3(Cc3ccccc3)[C@H]2C(=O)N1C1CCCCC1`, for which the Potency is 9.28 µM (active).
On the same count and under the same terms, the value for `CCCn1nc(NS(=O)(=O)c2ccc(F)cc2)c2cc3ccccc3nc21` was “inactive”; that for `CCOc1ccc2[nH]c(C(=O)N/N=C/c3cccc(OC)c3OC)cc2c1` was “inactive”.
Still for that read-out and setting: the result for `O=[N+]([O-])c1ccc(N2CCN(CC(O)COc3ccccc3)CC2)cc1` (configuration not stated) reads “inactive”; that for `CCOc1cc(/C=N/NC(=O)CN2CCCCC2)ccc1O`, “inactive”.
Still for that read-out and setting: the value for `COC(=O)c1cccc(N(C(=O)CNC(=O)c2cccs2)C(C(=O)NCC2CCCO2)c2ccc(OC)c(OC)c2)c1` (configuration not stated) was “inactive”; that for `O=C(CNS(=O)(=O)c1ccccc1)N1CCN(C(=O)c2ccco2)CC1` was “inactive”.
In the case of `CCCCCCCNC(=O)C1(CC2CC(c3cccc(Br)c3)=NO2)CCN(C(=O)c2cc(OCC)c(OCC)c(OCC)c2)CC1` (configuration not stated), the Potency was 0.657 µM (active).
The same measure, in the same setting: the result for `COc1ccc(C(=O)NC(=S)N2CCCCC2c2cccnc2)cc1OC` (configuration not stated) reads “inactive”; that for `CCOC(=O)C(C)n1cnc2c(nnn2-c2ccc(F)cc2)c1=O` (configuration not stated), “inactive”.
The same measure, in the same setting: the value for `COc1ccc(Cl)cc1C(=O)OCC(=O)NCc1cccs1` was “inactive”; that for `COc1ccc(NC(=O)C2CCN(S(=O)(=O)c3ccc4[nH]c(=O)oc4c3)CC2)c(OC)c1` was “inactive”.
Still for that read-out and setting: the result for `CSCCC(NC(=O)c1ccco1)C(=O)NCCc1ccc(F)cc1` (configuration not stated) reads “inactive”; that for `Cc1ccc(NC(=O)CC(=O)Nc2ccc(C)cc2)cc1`, “inactive”; that for `COc1ccc(C(CNC(=O)c2ccc(NS(=O)(=O)c3ccc(F)c(C)c3)cc2)N(C)C)cc1` (configuration not stated), 14.7 µM (active).
As for `Cc1cccc(OCCC(=O)OCc2csc(CC(=O)Nc3ccccc3C)n2)c1`, the Potency entry is “inactive”.
Same read-out and setting: the result for `O=C(Nc1ccc(N2CCCCC2)cc1)c1cc(S(=O)(=O)N2CCOCC2)ccc1F` reads “inactive”; that for `Cc1ccc(NC(=O)c2cccc(S(=O)(=O)N3CCCc4ccccc43)c2)nc1`, 4.15 µM (active).
With `COc1ccc(-c2nnc(NC(=O)CS(=O)(=O)c3ccc(Cl)cc3)o2)c(OC)c1`, the Potency result was “inactive”.
Still for that read-out and setting: the result for `CC(C)Cc1nc(Nc2ccc(S(=O)(=O)N3CCCC3)cc2)c2nnn(Cc3ccccc3)c2n1` reads 4.65 µM (active).
On the same count and under the same terms, the result for `COc1cccc(NC(=O)N2CCC(NC(=O)C(Cc3cccc(C)c3)NC(C)=O)CC2)c1` (configuration not stated) reads “inactive”; that for `CSCCC(NC(=O)c1ccccc1)C(=O)N1CCN(Cc2ccc(Cl)cc2)CC1` (configuration not stated), 2.94 µM (active); that for `COc1ccc(C(C)NC(=O)C23CC4CC(CC(C4)C2)C3)cc1` (configuration not stated), “inactive”.
Same read-out and setting: the value for `c1ccc(CCn2nnnc2CN2CCN(C3CCCC3)CC2)cc1` was “inactive”.
On to `Cc1ccc(S(=O)(=O)CCC(=O)OCC(=O)N(C)C2CCS(=O)(=O)C2)cc1` (configuration not stated), for which the Potency entry was “inactive”.
The same measure, in the same setting: the value for `COc1ccc(NC(=O)CNC(=O)Cc2ccccc2)cc1OC` was “inactive”.
The same measure, in the same setting: the value for `Cc1cc(C)cc(C(=O)NCCN2CCOCC2)c1` was “inactive”; that for `Oc1ccc(Br)cc1/C=N/Nc1ccccn1` was 1.47 µM (active).
Still for that read-out and setting: the result for `O=C(COc1ccc(Cl)cc1)Nc1ccc2c(c1)OCO2` reads “inactive”.
`O=C1CCCC2=C1C(c1cccs1)CC(=O)N2c1ccc(F)cc1` (configuration not stated): the Potency result is “inactive”.
Still for that read-out and setting: the value for `Cc1cccc(CNS(=O)(=O)c2ccc(-c3cnc(C4CC4)o3)cc2)c1` was “inactive”; that for `Cn1c(=O)[nH]c(=O)c2c1nc(N1CCCCCC1)n2CC(=O)c1ccccc1` was “inactive”; that for `CC(=O)c1ccc(N2Cc3ccccc3C2)cc1` was “inactive”.
With `COc1cccc2[nH]c(C(=O)NCCc3ccccc3)cc12`, the Potency result is “inactive”.
The same measure, in the same setting: the result for `COc1ccc(C(=O)NC2CC2)cc1OC1CCN(Cc2cnn(C)c2)CC1` reads “inactive”; that for `COc1ccc(C(=O)NCc2ccc(C)cc2)cc1S(=O)(=O)N1CCCC1`, “inactive”; that for `COC(=O)C1=C(C)Nc2ncnn2C1c1cccnc1` (configuration not stated), “inactive”.
Same read-out and setting: the value for `O=C(Nc1cc(S(=O)(=O)N2CCOCC2)ccc1OCC(F)(F)F)c1ccc(N2CCCC2=O)cc1` was “inactive”.
On the same count and under the same terms, the value for `CC(=O)c1cccc(NC(=O)CN2C(=O)c3cccnc3Oc3ccc(Cl)cc32)c1` was 13.1 µM (active).
In the case of `COc1ccc(C)cc1NC(=O)NCCCCc1ccccc1`, the Potency is 14.7 µM (active).
The same measure, in the same setting: the value for `CCN(CC)CCNCc1ccc(OCc2ccc(Cl)nc2)c(OC)c1` was 10.4 µM (active).

The record behind these values is PubChem BioAssay AID504832 (National Center for Advancing Translational Sciences (NCATS), 2011).
